Consider 76 compounds from PubChem BioAssay AID488969 (Vanderbilt High Throughput Screening Facility, 2010).

The full ranking holds about 110,000 compounds; the median of “z-score” is about -0.1, and the highest 2% start at about 2. The list comes from a sample in which the highest values are over-represented; it also holds similar structures and randomly drawn compounds. Calls of active or inactive are those of the source.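 Rule for the calls: active = z-score in the third read window above 3 or below -3; inactive = the rest.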

In the test the target is Metabotropic glutamate receptor 8 (Rattus norvegicus) (UniProt P70579). The test is described as follows: rat mGluR8 modulators via GIRK flux, primary screen, cell-based, thallium flux, HTS (AID 488969). As to conditions: HEK293 rat mGluR8, GIRK (G protein-gated inwardly rectifying potassium channel) thallium flux, FluoZin2; at 10 µM; stronger effect = higher value; submaximal glutamate (EC20) added with thallium.
Sequence of Metabotropic glutamate receptor 8 (Rattus norvegicus) (P70579 whole entry, looked up): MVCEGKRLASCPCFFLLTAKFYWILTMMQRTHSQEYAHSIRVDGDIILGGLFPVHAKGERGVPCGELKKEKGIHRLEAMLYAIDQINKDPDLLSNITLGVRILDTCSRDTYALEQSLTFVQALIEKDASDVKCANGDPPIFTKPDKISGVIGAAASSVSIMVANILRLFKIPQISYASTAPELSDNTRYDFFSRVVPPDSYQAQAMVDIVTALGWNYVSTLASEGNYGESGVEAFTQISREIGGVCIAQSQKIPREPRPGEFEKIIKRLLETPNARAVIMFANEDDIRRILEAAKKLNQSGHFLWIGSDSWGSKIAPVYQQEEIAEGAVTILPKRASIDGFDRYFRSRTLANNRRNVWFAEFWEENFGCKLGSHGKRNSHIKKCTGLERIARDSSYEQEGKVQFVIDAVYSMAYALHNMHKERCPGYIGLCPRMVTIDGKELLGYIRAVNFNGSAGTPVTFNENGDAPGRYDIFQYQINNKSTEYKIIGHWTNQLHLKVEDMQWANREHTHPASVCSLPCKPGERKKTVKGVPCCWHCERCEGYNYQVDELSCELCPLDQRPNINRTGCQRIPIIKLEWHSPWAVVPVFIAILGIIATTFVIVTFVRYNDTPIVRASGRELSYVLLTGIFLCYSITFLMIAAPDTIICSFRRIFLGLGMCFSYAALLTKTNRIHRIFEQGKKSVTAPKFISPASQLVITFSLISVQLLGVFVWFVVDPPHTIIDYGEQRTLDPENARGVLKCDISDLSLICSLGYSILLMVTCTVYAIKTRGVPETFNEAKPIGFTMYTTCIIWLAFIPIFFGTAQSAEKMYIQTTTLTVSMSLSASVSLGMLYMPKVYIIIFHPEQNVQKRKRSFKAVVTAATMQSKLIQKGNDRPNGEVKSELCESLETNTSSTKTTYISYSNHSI
Regarding `CCCN1CCC(NC(=S)Nc2ccc(C(=O)OCC)cc2)CC1`, the z-score is -0.26.

As to `O=C(Nc1ccc2oc(-c3ccncc3)nc2c1)c1c(F)c(F)c(F)c(F)c1F`, the z-score was 3.39 (active).

In turn, `COc1ccc(N(CC(=O)NCc2cccc(OC)c2)S(=O)(=O)c2c(C)noc2C)cc1` yielded a z-score of -0.199.

The compound `Fc1cc(F)c2nc(N3CCCCC3)sc2c1` showed a z-score of -0.14.

With `COc1cc(C(=O)Nc2ccc(S(=O)(=O)NC(C)(C)C)cc2)cc(OC)c1OC`, the z-score was -0.258.

Consider `COC(=O)c1ccccc1NC(=S)NC(=O)c1ccccc1`, for which the z-score is 13.1 (active).

Turning to `Cc1sc2ncnc(N3CCOCC3)c2c1C`, the z-score was -0.134.

The compound `CC(=O)N1N=C(c2ccco2)CC1c1ccc(C)cc1` (stereo unspecified) displayed a z-score of 0.0902.

`Cc1ccc(/C=C/C(=O)C2C(=O)c3ccccc3C2=O)cc1` registered a z-score of 0.871.

Turning to `CC(=O)c1cccc(NC(=O)c2ccc(N(Cc3ccccc3)S(C)(=O)=O)cc2)c1`, the z-score is -0.207.

With `OCCn1c(SC2CCCCC2)nc2ccccc21`, the z-score was 0.162.

With `Cc1cccc(C)c1NC(=O)CSc1nc(COc2ccccc2)nc2ccccc12`, the z-score was 0.755.

The compound `CCOC(=O)c1ccc(NC(=O)CSc2nnc(COc3ccccc3)n2C)cc1` yielded a z-score of -0.177.

As to `CCn1c(CSc2nc3ccccc3s2)n[nH]c1=S`, the z-score was 0.155.

The compound `CCCCCCCCCc1nc(N)n[nH]1` had a z-score of -0.191.

`Cc1ccc(C(=O)NC(=S)Nc2ccc(Oc3ccc(Cl)cc3)cc2)cc1` returned a z-score of 0.157.

On to `Cc1ccccc1-c1nc(CN2CCC(C(=O)NCC3CCCO3)CC2)c(C)o1` (stereo unspecified), for which the z-score was -0.924.

The compound `O=C(Nc1cccc(O)c1)c1cc(-c2ccco2)on1` had a z-score of -0.103.

Compound `O=C(O)CCCC(=O)NCCc1ccncc1` registered a z-score of 0.0989.

In turn, `CCn1c(CNC(=O)c2cccc(C)c2)nnc1SCC(=O)NC1CCCCC1C` (stereo unspecified) came in with a z-score of 0.161.

`Cn1ncc(Cl)c1C(=O)Nc1ccncc1` returned a z-score of 0.243.

In turn, `Cc1ccc(NC(=O)N2C(=O)C3(OCCO3)c3ccccc32)cc1` showed a z-score of -0.237.

Compound `N#Cc1cc(Oc2cccnc2)c(Oc2cccnc2)cc1C#N` displayed a z-score of 0.18.

As for `CC(=O)Nc1ccc(SCC(=O)c2cc(C)n(CC(F)(F)F)c2C)cc1`, the z-score was 0.0826.

Take `COC(=O)/C(=C/Nc1cccc2ccccc12)[N+](=O)[O-]`: the z-score is -0.204.

`O=C1c2oc3ccccc3c(=O)c2C(c2cccc(O)c2)N1c1ccccn1` (stereo unspecified): the z-score was -0.576.

`O=C(CSc1n[nH]c(-c2cccnc2)n1)Nc1ccccc1` yielded a z-score of -0.272.

`CN1CCN(CC(=O)N2c3ccccc3C(C)(c3ccc(Cl)cc3)CC2(C)C)CC1` (stereo unspecified): the z-score is 3.21 (active).

As to `CC(C(=O)Nc1ccc(Cl)cc1)c1ncc(C(F)(F)F)cc1Cl` (stereo unspecified), the z-score was -0.108.

The compound `O=c1[nH]c(/C(Cl)=C/c2cccc(C(F)(F)F)c2)nc2cc(Cl)ccc12` came in with a z-score of -0.0389.

Turning to `CC(C)(C)CC(C)(C)NCC(O)COc1c(F)cc(Br)cc1F` (stereo unspecified), the z-score was 3.25 (active).

As to `CCOc1ccc(N(CC)S(=O)(=O)c2ccc3c(c2)n(C)c(=O)c(=O)n3C)cc1`, the z-score is -0.239.

As for `O=C(NC(=S)Nc1ccccc1N1CCCC1)c1ccccc1[N+](=O)[O-]`, the z-score is 7.29 (active).

Turning to `O=C(Nc1ccccc1N1CCCCC1)c1cccs1`, the z-score was 0.223.

Turning to `COc1ccc(OC)c(C2C(C(=O)O)c3ccccc3C(=O)N2C)c1` (stereo unspecified), the z-score is 0.356.

`Cc1cccc(NC(=S)N/C(=N/S(=O)(=O)c2ccccc2)c2ccccc2)c1`: the z-score turned out to be 1.97.

In turn, `COc1ccc(-c2ccc(/C=C3/C(=N)N4C=CSC4=NC3=O)o2)c([N+](=O)[O-])c1` had a z-score of 0.455.

The compound `COc1ccc(CNC(=O)C(NC(C)=O)C(=O)Nc2ccc(OC)cc2)cc1` (stereo unspecified) yielded a z-score of -0.149.

Take `CCOC(=O)c1c(NC(=O)COc2cccc3c2CCN(CC)C3=O)sc2c1CCC2`: the z-score is -0.925.

`CCCCn1c(N)c(-c2nc3ccccc3s2)c2c([N+](=O)[O-])nn(C)c(=O)c21` came in with a z-score of 1.31.

With `N#C/C(=C\c1cccs1)C(=O)NCc1cccnc1`, the z-score was -0.112.

Consider `O=C(Nc1cc(C(F)(F)F)ccc1N1CCOCC1)c1cccs1`, for which the z-score is 1.15.

`CC(C)(C)c1ccc(CSc2nnc(-c3ccccn3)n2Cc2ccco2)cc1`: the z-score is -0.295.

On to `CCc1cc(C(N)=O)c(NC(=O)c2ccc(OC)cc2)s1`, for which the z-score is 3.98 (active).

`O=C(COC(=O)CCc1nc2ccccc2s1)Nc1ncc(Cl)cc1Cl`: the z-score is -0.33.

As to `CC(C)CC(=O)NC(=S)Nc1nc(-c2ccccc2)cs1`, the z-score was 0.855.

In turn, `CCCCN(CC)CCNC(=O)c1cc2c(=O)n(C)c3ccccc3c2n1C` registered a z-score of 2.85.

Regarding `CCCCCCCCCOC(=O)C[n+]1csc(CCO)c1C`, the z-score is 0.0302.

In turn, `Cc1nn(CC(=O)NCc2ccc(OC(C)C)cc2)c(=O)c2cc3occc3n12` gave a z-score of -0.4.

As to `Cc1cc(C)nc(N/N=C/c2ccccc2OCc2cccc(Br)c2)n1`, the z-score is -0.027.

`CCOc1ccccc1NC(=O)c1cc(S(=O)(=O)N2CCC3(CC2)OCCO3)ccc1F` gave a z-score of -0.432.

Turning to `Fc1ccccc1NC(=S)NN(Cc1ccccc1)c1ccccc1`, the z-score was 5.03 (active).

Turning to `Cc1cccc(C)c1Oc1nc(-c2ccccc2)ncc1S(=O)(=O)c1ccccc1`, the z-score is -0.0101.

Regarding `O=S(=O)(Nc1cc(Sc2cccc3cccnc23)c(O)c2ccccc12)c1ccc(F)cc1`, the z-score was 5.2 (active).

The compound `S=C(NCc1ccco1)N/N=C/c1ccc(Cl)cc1` had a z-score of 2.21.

On to `CC(/C=N/n1c(-c2ccccc2)n[nH]c1=S)=C\c1ccco1`, for which the z-score was 6.02 (active).

For `O=c1c2cc(Br)ccc2[nH]c(=S)n1Cc1cccnc1`, the z-score turned out to be 1.87.

Compound `CCOC(=O)C1CCN(C(=O)COc2ccc(Cl)cc2Cl)CC1` showed a z-score of -0.471.

The compound `CCC1CCCCN1C(=O)CSc1nc2c([nH]c3ccccc32)c(=O)n1C` (stereo unspecified) came in with a z-score of 0.357.

Regarding `CN(C)c1cccc(C(=O)Nc2ccc(N3CCOCC3)cc2)c1`, the z-score is -0.0628.

As for `Cc1cc(C)nc(/N=C(\N)Nc2ccc([N+](=O)[O-])cc2)n1`, the z-score was -0.477.

As for `COc1ccc(/C=C/C(=O)NC(=S)NN2CCCCC2c2cccnc2)cc1OC` (stereo unspecified), the z-score is 0.0576.

Turning to `CCCCN(CCCC)S(=O)(=O)c1ccc(NC(=O)c2cccs2)cc1`, the z-score is 0.572.

The compound `N#CCc1ccc(C(=O)c2ccccc2)s1` came in with a z-score of -0.167.

On to `N#Cc1c(NC(=O)CSc2nc(-c3ccccc3)cc(C(F)(F)F)n2)sc2c1CCC2`, for which the z-score was 0.0217.

For `COc1cc(C)c(NC(=S)Nc2cccc(Cl)c2)cc1OC`, the z-score is 0.0992.

On to `C/C(=N\NC(=O)c1ccccc1O)c1ccc(Br)s1`, for which the z-score is 2.99.

With `Cc1cccc(Oc2ccccc2NC(=O)c2cnccn2)c1`, the z-score came to -0.109.

In the case of `O=C(Nc1ccccc1C(=O)N/N=C/c1ccco1)c1ccccc1`, the z-score was 3.37 (active).

The compound `C/C(=N/NC(=O)c1ccoc1C)C12CC3CC(CC(C3)C1)C2` displayed a z-score of 0.37.

`CC(C)=CC(=O)Nc1nnc(C)s1` gave a z-score of 0.00638.

Turning to `CC1Cc2ccccc2N1C(=O)CSc1nnc(CNc2ccccc2)o1` (stereo unspecified), the z-score was -0.151.

Take `Cc1ccc(Cn2ncc3c(NCCCN4CCOCC4)ncnc32)cc1`: the z-score is -0.227.

Consider `Cc1ccccc1-c1nc(CN2CCC(C(=O)NCCCN3CCOCC3)CC2)c(C)o1`, for which the z-score is -0.636.

Compound `C=CCN1CCN(C(c2ccc(Cl)cc2)c2nnnn2CCc2ccc(OC)c(OC)c2)CC1` (stereo unspecified) yielded a z-score of 2.29.

`CC1(c2ccccc2)CC(C)(C)N(C(=O)CSc2nnc(N)s2)c2ccccc21` (stereo unspecified) registered a z-score of -0.521.
